Source: PubChem BioAssay (several laboratories)
This is a sample that favours compounds with a hit; in the whole collection about 2.3% have one here.
Bim-Mcl-1 – inhibitors of Bim peptide binding to Mcl-1, primary screen, biochemical, bead-based flow cytometry, multiplex | inhibition, % at 10 µM | hit rate 0.1% among 190,000 | Bim peptide-Mcl-1 binding | Induced myeloid leukemia cell differentiation protein Mcl-1 (Homo sapiens), Q07820 | AID 1009, 2008; in the data active means inhibition above about 40%
Bcl-xL primary – inhibitors of human Bcl-xL, primary screen, biochemical, fluorescence polarization, HTS; GST-Bcl-xL / FITC-Bim BH3 peptide fluorescence polarization; Bcl-2-like protein 1 (Homo sapiens), Q07817; hit rate 0.7% among 320,000; inhibition, % at 10.9 µM;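 active means inhibition above the mean of all tested compounds plus 3 SD, cutoff set per campaign, cut at about 30% in these data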;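 further: inhibitors lower millipolarization by displacing the labeled peptide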
Target sequence (Q07817 whole entry, looked up): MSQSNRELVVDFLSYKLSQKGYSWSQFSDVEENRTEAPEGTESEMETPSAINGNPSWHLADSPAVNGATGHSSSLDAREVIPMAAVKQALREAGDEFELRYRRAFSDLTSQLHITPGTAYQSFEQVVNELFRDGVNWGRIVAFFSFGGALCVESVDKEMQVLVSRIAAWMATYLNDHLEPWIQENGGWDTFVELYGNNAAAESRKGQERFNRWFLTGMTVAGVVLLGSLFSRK
Mcl1-Noxa inh – Mcl-1/Noxa binding inhibitors, primary screen, biochemical, TR-FRET, 1536-well | TR-FRET Mcl-1/Noxa peptide binding, 2 h | inhibition, % at 21.7 µM | hit rate 1.5% among 220,000 | AID 1022, 2008;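 active means compounds that cut the protein-peptide binding signal by more than 50% relative to plate controls in a single-dose test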;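 further: His-tagged Mcl-1 with rhodamine Noxa BH3 peptide and terbium anti-His antibody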
Mcl1 Bid PPI – Mcl-1/Bid binding inhibitors, primary screen, biochemical, TR-FRET, 1536-well. Induced myeloid leukemia cell differentiation protein Mcl-1 (Homo sapiens), Q07820. TR-FRET Mcl-1/Bid-Dy647 peptide binding. inhibition, % at 21.7 µM. hit rate 0.97% among 220,000;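 active means compounds that cut the binding signal by more than half at the single screening dose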;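 further: His-tagged Mcl-1 with europium anti-His antibody binding Bid BH3 peptide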
GLD-1 TGE inh – GLD-1/TGE RNA complex disruptors, primary screen, biochemical, fluorescence polarization; Female germline-specific tumor suppressor gld-1 (Caenorhabditis elegans), Q17339; purified GLD-1 + fluorescein TGE RNA; inhibition, % at 5.96 µM; hit rate 0.44% among 320,000;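 active means percent inhibition above a per-plate cutoff, the plate mean of test compounds plus 3 SD, cut at about 30% in these data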
MCL1 BIM primary – inhibitors of MCL1 binding to BIM-BH3, primary screen, biochemical, fluorescence polarization. GST-MCL1 / FITC-Bim-BH3 fluorescence polarization. inhibition, % at 10.9 µM. hit rate 0.68% among 320,000. AID 2057, 2009;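 active means inhibition above the mean inhibition of all tested compounds plus 3 SD, set per campaign, cut at about 40% in these data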;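 further: higher means more loss of mP so more displacement of Bim peptide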
GLD1 RNA confirm – GLD-1/TGE RNA binding inhibitors, retest, confirmation, biochemical, fluorescence polarization, triplicate; shares compounds with GLD-1 TGE inh; GLD-1/FL-TGE RNA fluorescence polarization; inhibition, % at 5.96 µM; hit rate 10% among 550;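 active means average inhibition across triplicates above the hit cutoff set in the primary screen, cut at about 32% in these data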
Each line names hits and unclear results; the compound was inactive in the other large screens (follow-up assays come after a bar, where shown).

CCOC(=O)[C@H]1[C@H]2COc3ccc(OC)cc3[C@@H]2N2C(=O)CN(Cc3ccc(Cl)cc3)C(=O)[C@@]12C	GLD-1 TGE inh 37.7 (no result: Bim-Mcl-1, Mcl1-Noxa inh, Mcl1 Bid PPI) | GLD1 RNA confirm inactive
O=C1c2ccccc2C(=O)c2c(O)c(O)cc(O)c21	GLD-1 TGE inh 69.5 (no result: Bim-Mcl-1, Bcl-xL primary, Mcl1-Noxa inh, Mcl1 Bid PPI, MCL1 BIM primary) | GLD1 RNA confirm 42.8
O=C(N/N=C/c1ccc[nH]1)c1ccc([N+](=O)[O-])cc1	GLD-1 TGE inh 57.2 | GLD1 RNA confirm inactive
CCn1c(COc2ccccc2)nnc1SCC(=O)CC(=O)Nc1ccccc1OC	GLD-1 TGE inh 34.7 | GLD1 RNA confirm inactive
Cc1cc(Nc2ccccc2)nc(-c2ccccc2O)n1	none
CC(=O)c1cccc(NC(=O)CSc2ccc(-c3ccco3)nn2)c1	none (no result: Bim-Mcl-1, Mcl1-Noxa inh, Mcl1 Bid PPI)
O=C(O)c1ccc(C(=O)O)c(C(=O)c2ccccc2)c1	none
CCOc1cc(/C=C(/C#N)c2ccc(F)cc2)ccc1OCc1ccc(C(=O)O)o1	none
COc1ccc(-c2nnn(Cc3ccccc3)n2)cc1OC	none (no result: Bim-Mcl-1, Mcl1-Noxa inh, Mcl1 Bid PPI)
CC(C)N1CC2=C(OC(N)=C(C#N)C2c2cccnc2)/C(=C/c2cccnc2)C1 (stereo unspecified)	Bcl-xL primary 45.0, GLD-1 TGE inh 38.7 | GLD1 RNA confirm inactive
CCOC(=O)c1ccc2ncc(C(=O)OCC)c(NCc3ccco3)c2c1	Bcl-xL primary 32.9, GLD-1 TGE inh 38.8 | GLD1 RNA confirm inactive
CN(C)N1C(N)=C(C#N)C(c2ccsc2)C2=C1CC(C)(C)CC2=O (stereo unspecified)	none
CCCC(=O)Oc1ccccc1C1SCc2cc(C)c(C)cc2CS1	none
N#C/C(=C\c1cc(Cl)c(OCc2ccc(Cl)cc2)c(Cl)c1)C(N)=O	none (no result: Bim-Mcl-1)
CCOC(=O)C1=C(Cc2ccc(F)cc2)C(=O)c2ccccc2C1=O	Bcl-xL primary 34.6, GLD-1 TGE inh 66.2, MCL1 BIM primary 40.6 | GLD1 RNA confirm inactive
COC(c1ccccc1)c1nnc(CCC(=O)NCCCc2ccccc2)o1 (stereo unspecified)	none
CCOc1ccc2[nH]c(=O)c(CN(Cc3cccs3)Cc3nnnn3C(C)(C)CC)cc2c1	GLD-1 TGE inh 109.3 | GLD1 RNA confirm inactive
